# Experimental data: the supplement of paper PMC6607015
# Structures can show the parent of a compound that is named as a salt.
# Assays:
# Settings in all cases: compound concentration in added solution (µM; 5 µl added to 20 µl cells): 10; 18 h
# A431 [1] = test: LBPA endosome anti-LBPA integrated intensity (sum per cell), Z-score; higher = more LBPA staining
# Summary of the method: (§1)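 Each value is a Z-score normalised in AcuityXpress from per-cell integrated LBPA or filipin intensity, taken over the whole cell or within LBPA endosomes. Duplicate 384-well imaging plates held 5 µl of 10 µM compound solution, onto which 3,500 HeLa MZ or A431 cells in 20 µl were seeded per well. After 18 h the cells were fixed in 4% PFA, stained with 6C4 anti-LBPA antibody, filipin, propidium iodide and CellTracker green, imaged four times per well at 20× and segmented in MetaXpress.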
# HeLa MZ [2] = test: as above
# Summary of the method: as §1
# A431 [3] = test: whole-cell filipin (free cholesterol) integrated intensity, Z-score; higher = more cholesterol staining
# Summary of the method: as §1
# HeLa MZ [4] = test: as above
# Summary of the method: as §1
# A431 [5] = test: filipin (cholesterol) integrated intensity within LBPA endosomes, Z-score; higher = more cholesterol in LBPA endosomes
# Summary of the method: as §1
# HeLa MZ [6] = test: as above
# Summary of the method: as §1
Compound,LBPA endosome anti-LBPA integrated intensity (z-score) (A431 [1]),LBPA endosome anti-LBPA integrated intensity (z-score) (HeLa MZ [2]),whole-cell filipin (z-score) (A431 [3]),whole-cell filipin (z-score) (HeLa MZ [4]),filipin (z-score) (A431 [5]),filipin (z-score) (HeLa MZ [6])
CC(=O)[C@H]1CC[C@H]2[C@@H]3C=CC4=CC(=O)CC[C@@]4(C)[C@@H]3CC[C@]12C [Dydrogesterone],1.19,1.12,0.649,0.0624,0.655,-0.0901
CCCCN1CCCCC1C(=O)Nc1c(C)cccc1C (stereo not drawn) [Bupivacaine hydrochloride],-0.317,-0.117,-0.729,-0.969,-0.543,-0.511
O=C(NCCN1CCOCC1)c1ccc(Cl)cc1 [Moclobemide],-0.577,-0.12,-0.751,-0.413,-0.499,-0.447
O=C(O)c1cc(=O)c2c(OCC(O)COc3cccc4oc(C(=O)O)cc(=O)c34)cccc2o1 [Cromolyn disodium salt],-0.474,-0.0857,-0.438,-0.156,-0.425,-0.474
CC(=O)O[C@]1(C(C)=O)CC[C@H]2[C@@H]3C=C(C)C4=CC(=O)CC[C@]4(C)[C@H]3CC[C@@]21C [Megestrol acetate],-0.482,-1.05,-0.244,0.402,-0.317,-0.342
CCCCNc1ccc(C(=O)OCCN(C)C)cc1 [Tetraca? hydrochloride],-0.207,0.761,-0.403,-0.308,-0.238,0.182
CO[C@H]1/C=C/O[C@@]2(C)Oc3c(C)c(O)c4c(O)c(c(/C=N/N5CCN(C)CC5)c(O)c4c3C2=O)NC(=O)/C(C)=C\C=C\[C@H](C)[C@H](O)[C@@H](C)[C@@H](O)[C@@H](C)[C@H](OC(C)=O)[C@@H]1C [Rifampicin],-0.422,-0.231,-0.651,-0.372,-0.402,-0.338
CCCCCCCN(CC)CCCC(O)c1ccc(NS(C)(=O)=O)cc1 (stereo not drawn) [Ibutilide fumarate],0.46,1.54,0.561,0.166,0.22,0.621
CO[C@H]1/C=C/O[C@@]2(C)Oc3c(C)c(O)c4c(c3C2=O)C2=NC3(CCN(CC(C)C)CC3)NC2=C(NC(=O)/C(C)=C\C=C\[C@H](C)[C@H](O)[C@@H](C)[C@@H](O)[C@@H](C)[C@H](OC(C)=O)[C@@H]1C)C4=O [Rifabutin],-0.125,1.08,0.49,0.136,-0.0844,0.633
CC(=O)Oc1ccccc1C(=O)Oc1ccccc1C(=O)O [Acetylsalicylsalicylic acid],-0.367,-0.319,-0.583,-0.226,-0.456,-0.52
NS(=O)(=O)c1cc2c(cc1C(F)(F)F)NC(Cc1ccccc1)NS2(=O)=O (stereo not drawn) [Bendroflumethiazide],-0.595,-0.755,-0.332,-0.0234,-0.529,-0.486
CC(C(=O)O)c1ccc(-c2ccccc2)c(F)c1 (stereo not drawn) [Flurbiprofen],-0.227,0.0649,0.155,-0.426,-0.328,-0.513
CC1=C(C(=O)O)N2C(=O)[C@@H](NC(=O)[C@H](N)c3ccc(O)cc3)[C@H]2SC1 [Cefadroxil],-0.651,-1.02,-0.697,-0.675,-0.507,-0.626
Cc1cccc(C)c1OCC(C)N (stereo not drawn) [Mexiletine hydrochloride],-0.572,-0.935,-0.883,-0.901,-0.495,-0.576
CO/N=C(\C(=O)N[C@@H]1C(=O)N2C(C(=O)O)=C(COC(N)=O)CS[C@H]12)c1ccco1 [Cefuroxime sodium salt],-0.467,-0.812,-0.402,0.0343,-0.419,-0.472
CC(=O)c1ccc2c(c1)N(CCCN1CCC(CCO)CC1)c1ccccc1S2 [Piperacetazine],4.58,1.54,2.51,1.35,3.1,3.21
CN1[C@@H]2CC[C@H]1C[C@@H](OC(c1ccccc1)c1ccccc1)C2 [Benztropine mesylate],2.51,2.77,3.07,3.74,2.51,2.8
Cc1c(C)c2c(c(C)c1O)CCC(C)(COc1ccc(CC3SC(=O)NC3=O)cc1)O2 (stereo not drawn) [Troglitazone],-0.514,-0.51,-0.29,-0.287,-0.459,-0.355
Oc1ccc(OCc2ccccc2)cc1 [Monobenzone],-0.343,2.16,2.23,2.56,-0.548,-0.736

Compound,LBPA endosome anti-LBPA integrated intensity (z-score) (A431 [1]),LBPA endosome anti-LBPA integrated intensity (z-score) (HeLa MZ [2]),whole-cell filipin (z-score) (A431 [3]),whole-cell filipin (z-score) (HeLa MZ [4]),filipin (z-score) (A431 [5]),filipin (z-score) (HeLa MZ [6])
CCN(CCCCOC(=O)c1ccc(OC)c(OC)c1)C(C)Cc1ccc(OC)cc1 (stereo not drawn) [Mebeverine hydrochloride],2.42,2.15,1.9,1.63,2.46,2.74
COc1cc(C(=O)NCc2ccc(OCCN(C)C)cc2)cc(OC)c1OC [Trimethobenzamide hydrochloride],-0.218,-0.274,-0.94,-0.877,-0.32,-0.334
CN(C)CCN(Cc1cccs1)c1ccccn1 [Methapyrilene hydrochloride],-0.506,0.465,-0.777,-0.37,-0.539,-0.0761
Cc1ccc(C(=O)c2ccc(CC(=O)O)n2C)cc1 [Tolmetin sodium salt dihydrate],-0.35,-0.0177,-0.301,-0.429,-0.412,-0.483
Clc1ccc(CO/N=C(\Cn2ccnc2)c2ccc(Cl)cc2Cl)c(Cl)c1 [Oxiconazole Nitrate],0.391,1.11,1.4,1.62,0.64,0.784
C=CC(N)CCC(=O)O (stereo not drawn) [Vigabatrin],-0.513,-0.602,-1.01,-0.729,-0.566,-0.59
CC(=O)Oc1ccccc1C(=O)O [Acetylsalicylic acid],-0.437,-1.33,-0.0786,-0.536,-0.409,-0.51
COc1nc(C)nc(Cl)c1NC1=NCCN1 [Moxonidine],-0.127,0.511,-0.0575,-0.203,-0.176,-0.384
Cc1ccc(NC(=O)c2ccc(CN3CCN(C)CC3)cc2)cc1Nc1nccc(-c2cccnc2)n1 [Imatinib],3.97,1.01,2.96,3.48,4.02,3.74
O=C(NCC(O)CO)c1c(I)c(C(=O)NCC(O)CO)c(I)c(N(CCO)C(=O)CO)c1I (stereo not drawn) [Ioversol],-0.561,-1.26,-0.43,-0.621,-0.499,-0.701
"OCC(O)CN1CCN(c2ccccc2)CC1 (racemic) [Dropropizine (R,S)]",-0.485,-0.821,-0.651,-0.914,-0.515,-0.59
C[C@]12CC[C@@H]3c4ccc(O)cc4CC[C@H]3[C@@H]1CC[C@@H]2O [Estradiol-17 beta],-0.253,0.492,-0.4,-1.01,-0.426,-0.515
CCOc1ccc2ccccc2c1C(=O)N[C@@H]1C(=O)N2[C@@H]1SC(C)(C)[C@@H]2C(=O)O [Nafcillin sodium salt monohydrate],-0.558,-0.117,-0.348,-0.195,-0.443,-0.476
C/C=C(/C(=C/C)c1ccc(O)cc1)c1ccc(O)cc1 [Dienestrol],-0.546,-0.673,-0.449,-0.338,-0.497,-0.451
OC(Cn1cncn1)(Cn1cncn1)c1ccc(F)cc1F [Fluconazole],-0.239,0.69,-0.0365,0.704,-0.366,-0.348
C[C@]12C[C@H](O)[C@H]3[C@@H](CCC4=CC(=O)CC[C@@]43C)[C@@H]1CC[C@@H]2C(=O)CO [Corticosterone],-0.334,0.522,-0.492,-0.633,-0.326,-0.407
Clc1ccc(C(Cn2ccnc2)OCc2ccsc2Cl)c(Cl)c1 (stereo not drawn) [Tioconazole],-0.225,0.542,-0.125,-0.75,-0.053,-0.127
C=C1C[C@H]2[C@@H]3C=C(C)C4=CC(=O)CC[C@]4(C)[C@H]3CC[C@]2(C)[C@@]1(OC(C)=O)C(C)=O [Melengestrol acetate],1.2,1.67,2.08,1.46,1.58,1.05
CCOC(=O)O[C@]1(C(=O)COC(=O)CC)CC[C@H]2[C@@H]3CCC4=CC(=O)C=C[C@]4(C)[C@H]3[C@@H](O)C[C@@]21C [Prednicarbate],-0.408,-0.375,0.46,0.0462,-0.282,-0.201
